Tau filament bind = binders of human tau filaments. P10636. recombinant tau filaments, thioflavin S fluorescence, 15 h; filaments grown with octadecylsulfate alongside compound. Potency, µM (titrated, usually from 57.1 µM), for inactives: top-dose activity change, negative = inhibition. actives 2% (n = 71,000). AID 596;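 also: % is scaled to controls: 0 for no effect and ±100 for the full control effect; actives lower thioflavin S fluorescence by blocking filaments or displacing dye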
Target sequence (P10636 whole entry, looked up): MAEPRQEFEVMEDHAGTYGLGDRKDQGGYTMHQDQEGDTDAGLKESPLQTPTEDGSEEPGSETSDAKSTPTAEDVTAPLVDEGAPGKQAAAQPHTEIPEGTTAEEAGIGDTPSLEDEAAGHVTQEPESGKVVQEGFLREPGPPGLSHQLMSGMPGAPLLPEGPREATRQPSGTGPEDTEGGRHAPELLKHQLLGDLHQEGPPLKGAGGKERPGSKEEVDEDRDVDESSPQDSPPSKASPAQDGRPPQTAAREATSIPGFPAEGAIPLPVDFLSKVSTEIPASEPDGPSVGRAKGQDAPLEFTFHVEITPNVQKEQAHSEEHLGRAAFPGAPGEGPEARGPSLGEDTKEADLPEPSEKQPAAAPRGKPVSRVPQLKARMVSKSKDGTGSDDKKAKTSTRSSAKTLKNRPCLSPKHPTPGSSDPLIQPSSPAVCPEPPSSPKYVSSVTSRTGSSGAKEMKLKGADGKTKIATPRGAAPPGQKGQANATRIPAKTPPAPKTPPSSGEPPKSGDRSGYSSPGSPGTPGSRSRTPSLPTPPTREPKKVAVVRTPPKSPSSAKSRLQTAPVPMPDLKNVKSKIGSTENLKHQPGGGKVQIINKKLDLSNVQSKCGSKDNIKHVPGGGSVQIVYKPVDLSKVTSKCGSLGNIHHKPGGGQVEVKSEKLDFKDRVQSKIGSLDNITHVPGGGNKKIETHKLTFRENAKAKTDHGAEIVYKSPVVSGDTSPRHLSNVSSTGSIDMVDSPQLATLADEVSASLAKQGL
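His-tagged recombinant human tau (exons 2, 3 and 10 included), 1 uM, was induced to fibrillize by 30 uM sodium octadecylsulfate with compound present. After 15 h at 37 C, thioflavine S fluorescence (ex 450, em 510 nm) was read.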
IkB sig inh = inhibitors of IkB signaling in ABC-DLBCL cells | Potency, µM (highest dose often 57.1 µM), for the others: at the highest dose IkBa stabilization activation | ABC-DLBCL IkBa-CBG/CBR dual luciferase ratio, 4 h; response scale: scaled: untreated 0%, proteasome inhibitor 100% | actives 0.04% (n = 110,000); active = well fitted curve in the direction sought with a large enough effect in the signal ratio, not every such curve was filed as active; inconclusive = small, poorly fitted or top-dose-only effect, or a change in a side signal; the % refers to the signal ratio;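 also: the direction sought is a rising ratio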
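In this assay, an IκBα–CBG68 fusion accumulates when IKK-driven degradation is blocked; native CBR normalizes for cell number. OCI-Ly3 cells were treated 4 h with compound and doxycycline, then green and red light read after Chroma-Glo addition.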
CRE-bla Fsk = alters forskolin-stimulated CRE reporter signaling in CHO cells. CHO CRE-bla reporter (cAMP response element driving beta-lactamase), forskolin EC10, beta-lactamase ratio. Potency, µM (highest dose often 38.2 µM), for the others: top-dose activity change, negative = inhibition, hits mostly activators. actives 2.5% (n = 71,000). AID 662; active = well fitted activation curve with a large enough effect in the signal ratio, with a control signal flat, not every such curve was filed as active; inconclusive = small, poorly fitted or top-dose-only effect, or effect the other way, or a change in a side signal; the % refers to the signal ratio; also: % of control where 0% means no effect
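CHO CRE-bla cells, overnight plating in Opti-MEM with 0.5% dialyzed FBS; cpd titration + EC10 NKH 477, 3 h 37 °C; CCF4 2 h RT; ex 405/em 460 vs 530 ratio → %Activity, AC50.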
Hsp90 Hop PPI = changes Hsp90-Hop TPR2A binding signal, up or down | Potency, µM (top dose mostly 57 µM), for the others: at the top dose activity change, negative = inhibition | AlphaScreen TPR2A-His6 binding biotin-Hsp90 C-terminal peptide | actives 0.44% (n = 71,000) | AID 595; active = well fitted curve in either direction with a large enough effect; inconclusive = small, poorly fitted or top-dose-only effect, or another doubt; also: % is scaled to controls: 0 for no effect and ±100 for the full control effect
ALOX15 inhib = inhibitors of human 15-lipoxygenase (ALOX15); purified 15hLO-1, xylenol orange hydroperoxide absorbance; Potency, µM (titrated, usually from 57.1 µM), for inactives: at the highest dose activity change, negative = inhibition, most hits filed as inhibitors; actives 1.4% (n = 74,000); also: % is scaled to controls: 0 for no effect and ±100 for the full control effect; nearly all actives have a fitted effect of over 55% in size
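Inhibition is scored from a chromogenic endpoint. After 15 min enzyme-compound contact, arachidonic acid (50 uM final) reacts 6 min with 40 nM 15hLO-1 at room temperature, then Fe-XO reagent is added for 30 min and absorbance ratio recorded.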
Active calls of the source: *; ? = inconclusive; nt = no result shown; [ ] = remark or other dose. The list is not random: actives were taken first. Their share in the collection is about 3.6%. Unless noted, calls follow the shape of the dose curve; as a rule, active = well fitted curve in the direction sought with a large enough effect; inconclusive = small, poorly fitted or top-dose-only effect, or another doubt; inactive = no such curve, though single readings can be large; an effect the other way counts as inactive or inconclusive. Potency is read from the fitted curve at half-maximal effect.

SMILES | Tau filament bind | IkB sig inh | CRE-bla Fsk | Hsp90 Hop PPI | ALOX15 inhib
Cc1nnc2ccc(Oc3ccc(-c4ccccc4)cc3)nn12 | 29% | -1% | 0.79µM* | -6% | 8%
c1ccc(CNCCN2CCNCC2)nc1 | -3% | -1% | -9% | 4µM* | 70%
Cc1ccc(C(=O)Nc2cc3c(cc2C)n(C)c(=O)c(=O)n3C)cc1 | nt | -2% | nt | nt | nt
CCn1c(SCC(=O)Nc2ccccc2N2CCCCC2)nc2c1c(=O)n(C)c(=O)n2C | 36% | ? | 10µM* | -4% | -10%
CCCC12CN3CC(C)(CN(C1)C31C(=O)Nc3ccc(C)cc31)C2=O (stereo unspecified) | 20µM* | -1% | 4% | -5% | 13%
Cc1nn(-c2ccccc2)c2nc(-c3ccncc3)cc(C(=O)NCc3ccco3)c12 | 32µM* | ? | -8% | 5% | 25µM*
Cn1c(C(=O)N2CCN(C(=O)c3ccco3)CC2)cc2c(=O)n(C)c3ccccc3c21 | -5% | -2% | 4µM* | 0%[2.3 µM] | -5%
O=C(c1cc(-c2ccco2)on1)N1CCc2ccccc2C1 | ? | 4% | ? | -14% | 16µM*
COC(=O)NC(c1cccc(F)c1)[C@@]1(C(=O)OC)CCCC1=O (stereo partly specified) | nt | nt | nt | nt | 4%[11.4 µM]
COc1ccc(NC(=O)c2ccc3c(c2)nnn3C2CCCC2)cc1Cl | nt | -1% | nt | nt | nt
O=S(=O)(NCC(c1ccco1)S(=O)(=O)c1ccccc1)c1cc(F)ccc1F (stereo unspecified) | nt | 1% | nt | nt | nt
Cc1ccc2c(=O)c(C(=O)c3ccccc3)cn(CC(=O)Nc3ccc(C)c(Cl)c3)c2n1 | nt | 0% | nt | nt | nt
N#Cc1c(-c2ccco2)cc(-c2ccc(F)cc2)nc1N | -17% | 3% | 13µM* | 21% | -21%
Nc1ccccc1NC1=CC(=O)CC(c2ccco2)C1 (stereo unspecified) | 16µM* | ? | 0% | -14% | ?
CCCCCCn1c(N(CC)CC)nc2c1c(=O)[nH]c(=O)n2C | 6% | 0% | 10µM* | -4% | -5%
COc1ccc2nc3c(nc2c1)C(=O)c1ccccc1-3 | nt | nt | nt | nt | -6%
COC(=O)[C@@]1(Cc2ccccc2)[C@H]2c3cc(C(=O)N4CCCC4)n(Cc4ccc(S(C)(=O)=O)cc4)c3C[C@H]2CN1C(=O)c1ccccc1 | 8% | nt | -27% | -4% | nt
CCc1c(CN2CCN(c3cccc(C)c3C)CC2)csc1C | nt | 0% | nt | nt | nt
COc1ccc(OCCSc2nnc3sc4ccccc4n23)cc1 | 14% | ? | 0.5µM* | -1% | -24%
O=S(=O)(c1cccc(Cl)c1)c1nnn2c1nc(NC1CCCCCC1)c1sccc12 | nt | -3% | nt | nt | nt
Cc1cccc(NC(=O)C(=O)NCCc2csc(-c3ccc(C(F)(F)F)cc3)n2)c1C | nt | -2% | nt | nt | nt
COc1ccc(NC(=O)CSCc2cnn(-c3ccccc3)c2-n2cccc2)cc1 | nt | 0% | nt | nt | nt
Cc1ccc(C)c(OCc2nc3ccccc3n2C)c1 | nt | -2% | nt | nt | nt
CCC(=O)O[C@@]1(C(=O)SCF)[C@@H](C)C[C@H]2[C@@H]3C[C@@H](F)C4=CC(=O)C=C[C@@]4(C)[C@]3(F)[C@@H](O)C[C@]21C | 33%[25.6 µM] | ? | 9%[17.1 µM] | -3%[26 µM] | 9%[25.6 µM]
Cc1onc(-c2ccccc2Cl)c1C(=O)Nc1ccc(-n2nncc2-c2ccco2)cc1 | ? | ? | 5% | -12% | -9%
SMILES | Tau filament bind | IkB sig inh | CRE-bla Fsk | Hsp90 Hop PPI | ALOX15 inhib
CCOC(=O)c1c(C)[nH]c(C)c1S(=O)(=O)N1CCCC(C(=O)NCc2ccc(Cl)cc2)C1 (stereo unspecified) | nt | -2% | nt | nt | nt
O=C(c1ccccc1)c1ccc(N2CCCC2)cc1 | -17% | 6% | 12% | ? | ?
CN(C)c1ccc(-c2ccc3ncnc(N4CCNCC4)c3c2)cc1 | 13µM* | -1%[11.4 µM] | ? | -6% | -1%
COc1cccc(-c2nc(=S)c3c(n2Cc2ccco2)CCCC3)c1 | 16µM* | 9% | 8% | -8% | -19%
CCCOC(=O)c1ccc(Oc2cn[nH]c2-c2ccc(OC)cc2O)cc1 | 13µM* | ? | ? | 7% | -29%
CCc1ccc(CNc2ccc3c(c2)ncn3C(C)(C)C)cc1 | nt | 4% | nt | nt | nt
COCCCNC(=O)c1c(N)n(-c2cccc(S(N)(=O)=O)c2)c2nc3ccccc3nc12 | 68% | -1% | 13µM* | ? | -15%
c1coc(CN=C2NC(=NCc3ccco3)c3ccccc32)c1 | 10µM* | 4% | -12% | -6% | -5%
COC1(C#CC2C=CC(OC(C)=O)C(COC(C)=O)O2)CCCCC1 (stereo unspecified) | nt | nt | nt | nt | -12%[11.4 µM]
CCSc1ccccc1C(=O)Nc1ccc(-c2nc3ccccc3s2)c(O)c1 | nt | -1% | nt | nt | nt
COC(=O)Nc1nc2ccc(SC(C)C)cc2[nH]1 | 11%[25.6 µM] | ? | ? | 1%[26 µM] | 10%[25.6 µM]
O=C(Nc1cnn(Cc2ccc(F)cc2)c1)c1cc2nc(-c3ccco3)cc(C(F)(F)F)n2n1 | 16µM* | 0% | -3% | -5% | -13%
COc1cccc(C(=O)N(Cc2ccc3c(c2)OCO3)Cc2nc3ccccc3c(=O)[nH]2)c1 | 5% | -1% | 5µM* | -7% | -6%
CCC(C)n1c(SCC(=O)Nc2ccccc2C(=O)OC)nc2ccsc2c1=O (stereo unspecified) | nt | 1% | nt | nt | nt
Cn1c(=O)[nH]c(=O)c2c1nc(Br)n2CCOc1ccccc1 | 2% | 1% | 3.2µM* | -6% | 6%
Cc1cc2oc(C(=O)N(Cc3ccc(N(C)C)cc3)CC3CCCO3)c(C)c2cc1Cl (stereo unspecified) | nt | -3% | nt | nt | nt
CCNc1nc(C)nc2c1oc1ccccc12 | -19% | 0% | 4% | -4% | 6%
Cc1nc(NCCCn2ccnc2)c2oc3ccccc3c2n1 | 11% | -3% | 13µM* | -9% | 9%
O=[N+]([O-])c1ccc(Nc2nc3ccccc3s2)cc1 | 4µM* | ? | 17%[7.6 µM] | -23%[11 µM] | ?
CN1CCN(c2ncc3nc(-c4cccc(C#N)c4)c(=O)n(C[C@H]4CCCO4)c3n2)CC1 | -19% | 0%[11.4 µM] | 10µM* | -7% | -6%
O=C(Nc1ccc(N2CCN(c3ccc(O)cc3)CC2)cc1)Oc1ccccc1 | 2µM* | -1% | -7% | -10% | -16%
CCOC(=O)c1ccccc1NC(=O)N(C)CCc1c(C)nn(CC)c1C | nt | 0% | nt | nt | nt
COc1ccc2[nH]c(=O)c(CN(C3CCCCC3)C(c3nnnn3Cc3ccco3)C(C)C)cc2c1 (stereo unspecified) | 31% | 7.9µM* | 22% | -20% | 16µM*
C(=C\c1ccccc1)/C=N/n1cnnc1 | -3% | 0% | 1% | 3% | 3%
Cc1ccc(OCCn2nnc3sc4c(c3c2=O)CCC(C)C4)cc1 (stereo unspecified) | nt | -1% | nt | nt | nt
CC(=O)c1ccc2c(c1)N(CCCN(C)C)c1ccccc1S2 | 3.2µM* | 0%[25.6 µM] | 3%[17.1 µM] | 1%[26 µM] | 5%[25.6 µM]

Screening results (PubChem)
